Measured values published in PubChem BioAssay (NCI).
The panel holds about 79,000 compounds, 15% with a hit somewhere; the sample as a whole holds those more often. Calls of active or inactive are those of the source. No stated cut-off is given here; in the data, active means growth inhibition above about 70%; inactive means the rest.

Columns and labels:
[1] = NCI Yeast Anticancer Drug Screen. Data for the rad50 strain (AID 155);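 further: 0% = growth of vehicle-only cultures of the same strain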; details: S. cerevisiae rad50 strain growth inhibition; at 50.0 µM; hits give high values
Procedure, shortened: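 Yeast carrying a defined DNA repair defect were exposed to test compounds, and growth was compared with vehicle-treated controls to give percent inhibition.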

[2] = NCI Yeast Anticancer Drug Screen. Data for the mec2-1 strain (AID 157); details: S. cerevisiae mec2-1 strain, at 50.0 µM, hits give high values
Procedure, shortened: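 mec2-1 yeast strain, carrying an alteration in DNA damage repair or cell cycle control, was exposed to compounds; growth inhibition was measured relative to vehicle-treated controls.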

[3] = NCI Yeast Anticancer Drug Screen. Data for the sgs1 mgt1 strain (AID 161);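 further: 0% = growth of cultures given vehicle only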; details: S. cerevisiae sgs1 mgt1 strain, at 50.0 µM, hits give high values
Procedure, shortened: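 Percent growth inhibition was derived by comparing compound-exposed mutant yeast with vehicle-exposed cultures. The strain carries alterations in DNA damage repair.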

[4] = NCI Yeast Anticancer Drug Screen. Data for the cln2 rad14 strain (AID 165);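 further: 0% = growth equal to vehicle treated cultures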; details: S. cerevisiae cln2 rad14 strain, at 50.0 µM, hits give high values
Procedure, shortened: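 Yeast carrying cln2 and rad14 alterations (cell cycle control and DNA damage repair) were exposed to compounds. Growth inhibition was measured against vehicle-treated controls.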

[5] = NCI Yeast Anticancer Drug Screen. Data for the bub3 strain (AID 167); details: S. cerevisiae bub3 mutant strain, at 50.0 µM, hits give high values
Procedure, shortened: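 Compounds were applied to a genetically altered yeast strain carrying a cell-cycle control defect. Growth inhibition was scored against vehicle-treated controls.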

[6] = NCI Yeast Anticancer Drug Screen. Data for the mlh1 rad18 strain (AID 175); details: S. cerevisiae mlh1 rad18 strain growth inhibition; at 50.0 µM; hits give high values
Procedure, shortened: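 Growth inhibition of the yeast strain was measured after compound exposure and expressed relative to vehicle-treated controls. The strain carries defined defects in DNA damage repair.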

Measured: growth inhibition

N#CC1(C#N)C2(c3ccccc3)OC(c3ccccc3)(c3cc4ccccc4cc32)C1(C#N)C#N
inactive: [1] 1.75% | [2] 20.1% | [3] -4.1% | [4] 14.1% | [5] 8% | [6] 29.1%

OC1=CC(=S)NC2CCCCC12 (stereo not given)
inactive: [1] 32.2% | [2] 18.2% | [3] 45% | [4] 35.9% | [5] 29.4% | [6] 49.8%

C[C@@H]1C(=O)OCC2=C3C[C@@H](CC[C@@]3(C)C=CC2=O)[C@H](C)C(=O)OCC2=C3C[C@H]1CC[C@@]3(C)C=CC2=O
inactive: [1] 4.3% | [2] -3.7% | [3] -1.35% | [4] 15.7% | [5] 1.7% | [6] 20.8%

CC(=O)Nc1cccnc1
inactive: [1] -18.1% | [2] -3.85% | [3] 4.85% | [4] -21.1% | [5] -19.9% | [6] -2.45%

CN(C)C=Nc1ccc([N+](=O)[O-])cc1
inactive: [1] -7.7% | [2] -2.65% | [3] -1.25% | [4] -12.8% | [5] -0.6% | [6] -5.3%

O=C(/C=C(\Br)c1ccccc1)c1ccccc1
active: [1] 99.3% | [2] 99.5% | [3] 99.8% | [4] 99.2% | [5] 98.9% | [6] 99.3%

CCCCCCCCCCCCCCCCS
inactive: [1] -2.15% | [2] -16.4% | [3] 17.6% | [4] -6.6% | [5] 6.6% | [6] -4.8%

COc1cccc(N=Cc2ccc(C=Nc3cccc(OC)c3)cc2)c1
inactive: [1] 5.95% | [2] -9.1% | [3] 11.1% | [4] -9.35% | [5] 27.7% | [6] -12.4%

CCOC(=O)CCC(C(=O)OCC)N1C(=O)c2ccccc2C1=O (stereo not given)
inactive: [1] 1% | [2] 6.75% | [3] 8.25% | [4] 11.8% | [5] 23.8% | [6] -1.7%

Nc1ccc[nH]c1=O
inactive: [1] 15.7% | [2] 4% | [3] 19.6% | [4] 8.8% | [5] 20.7% | [6] -12.4%

O=c1c2cc(S(=O)(=O)Nc3ccc(Cl)cc3Cl)ccc2ncn1NS(=O)(=O)c1cccc2ccccc12
inactive: [1] 10.9% | [2] -5.4% | [3] 28.6% | [4] 18.8% | [5] 8.85% | [6] 14.9%

NC(=O)C1C(=O)c2cccc3c2C1CCCC3 (stereo not given)
inactive: [1] -11% | [2] 9.85% | [3] -5.6% | [4] -31% | [5] -11% | [6] 20.7%

CSc1ncnc2ncn(C)c12
inactive: [1] 11.9% | [2] -2.6% | [3] 4.4% | [4] -9.95% | [5] 3.25% | [6] 1.75%

CC1=NN(c2cccc([N+](=O)[O-])c2)C(=O)C1
inactive: [1] 13.9% | [2] -25% | [3] 10.7% | [4] -5.7% | [5] 16.8% | [6] 32.6%

c1cc(CNCCN2CCNCC2)ccn1
inactive: [1] 7.45% | [2] -34.2% | [3] -3.7% | [4] -1.9% | [5] -48.9% | [6] 16.8%

CN1CCN(CCSC(=O)C(O)(c2ccccc2)C2CCCC2)CC1 (stereo not given)
inactive: [1] 17.1% | [2] 16.6% | [3] 7.35% | [4] -17.2% | [5] 4.6% | [6] 24.8%

CN(C)/C(=N/C(=O)Nc1ccccc1)SCc1ccccc1
inactive: [1] -10.5% | [2] -3.9% | [3] 0.45% | [4] -32% | [5] -9.1% | [6] -1.2%

CC/C(=C\c1ccc(Cl)cc1)c1ccncc1
active: [1] 99.2% | [2] 99.5% | [3] 99.1% | [4] 99% | [5] 99.2% | [6] 99.2%

C1CSC(SCCCSC2SCCCS2)SC1
inactive: [1] -4.1% | [2] 5.3% | [3] -9.9% | [4] -7.1% | [5] -12.2% | [6] -14.1%

CCC(C)C(C)(CO)CO (stereo not given)
inactive: [1] 1.5% | [2] -20.9% | [3] -3.7% | [4] 20.4% | [5] -14.3% | [6] 25.6%
